High-throughput results deposited in PubChem by several laboratories.
KKLEB tox: cytotoxicity in KKLEB CF airway cells, primary screen, cytotoxicity control for CF NF-kB inhibitor project, cell-based, uHTS, fluorescence assay plates; KKLEB CF airway cells viability, ATPlite luminescence, overnight; hits give low values; cells stimulated with P. aeruginosa culture filtrate; activity change (cytotoxicity), % at 5 µM; hit rate 0.36% among 360,000;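 active means corrected activity change at or below -50% at 5 µM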
CF NFkB block: inhibitors of PAF-induced NF-kB signaling, primary screen, cell-based, GFP fluorescence, uHTS; KKLEB NF-kB-GFP reporter, GFP fluorescence overnight; inhibition, % at 5 µM; hit rate 0.86% among 360,000;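 active means at least 50% inhibition at 5 µM, scaled per plate between neutral and stimulator controls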;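 further: PAF is a Pseudomonas aeruginosa culture filtrate used as stimulus; plate controls were PAF-stimulated DMSO wells for no effect and unstimulated DMSO wells for full effect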
HIF-2a block: HIF-2a reporter inhibitors, primary screen, luminescence, 786-0 RCC cells; hit rate 0.72% among 360,000; 786-0 RCC cells HIF-2a reporter, luciferase luminescence, overnight; inhibition, % at 18.8 µM;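 active means inhibition of the luminescence signal of 40% or more relative to plate controls, in a single-dose primary screen at 18.75 µM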
TWEAK Fn14 block: inhibitors of TWEAK-Fn14 signaling, primary screen, luciferase reporter cells, uHTS; TWEAK-stimulated Fn14 reporter cells, luciferase luminescence, 8 h; inhibition, % at 10 µM; hit rate 2% among 360,000; AID 1159606, 2016; in the data active means inhibition above about 50%
LGR2 antag: inhibitors of bursicon-induced LGR2 CRE-luciferase signal, primary screen, cell-based, HEK293, CRE-luciferase reporter, bursicon stimulation; Drosophila bursicon receptor LGR2 (rickets); bursicon-stimulated, 4 h; inhibition, % at 9.99 µM; hit rate 0.35% among 380,000;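 active means drop in luminescence signal, shown as inhibition above about 50% in the replicate tests, limit read from the data, passing the limit was not always enough; inconclusive means probably only some replicates passing the limit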;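 further: agonist challenge used bursicon conditioned medium at about half maximal strength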
iPSC survival up: enhancers of single-cell hiPSC survival, primary screen, ATPlite luminescence; AID 602274, 2012; survival enhancement, % at 20 µM; hit rate 0.044% among 360,000; 100% = ROCK inhibitor wells, 0% = DMSO; in the data active means survival enhancement above about 18%;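 further: cells exposed to compounds for 16 hours before the ATP read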
Mdm2 MdmX conf: retested Mdm2-MdmX interaction blockers, confirmation, cell-based, luminescence, single concentration, set 2 | AID 504601, 2011 | SaOS-2 split-luciferase Mdm2/MdmX complementation | hit rate 99% among 740 | shares compounds with HIF-2a block | inhibition, % at 8 µM;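 active means mean inhibition of the luminescence signal across two replicates at or above 26 percent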
Target sequence (O15151 whole entry, looked up): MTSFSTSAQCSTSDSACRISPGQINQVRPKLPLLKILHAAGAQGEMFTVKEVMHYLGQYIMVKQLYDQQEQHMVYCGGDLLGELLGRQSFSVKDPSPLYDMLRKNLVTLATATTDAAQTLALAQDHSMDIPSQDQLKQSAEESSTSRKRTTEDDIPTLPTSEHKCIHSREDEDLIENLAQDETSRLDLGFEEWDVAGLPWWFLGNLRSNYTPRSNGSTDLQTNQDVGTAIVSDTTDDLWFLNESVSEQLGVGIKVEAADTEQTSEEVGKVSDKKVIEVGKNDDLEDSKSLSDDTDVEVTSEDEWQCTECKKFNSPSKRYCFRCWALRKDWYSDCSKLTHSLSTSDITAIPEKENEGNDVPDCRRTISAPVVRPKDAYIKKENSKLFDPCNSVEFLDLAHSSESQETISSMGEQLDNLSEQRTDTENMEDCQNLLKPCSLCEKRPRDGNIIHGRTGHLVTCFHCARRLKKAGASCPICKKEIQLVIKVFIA
Target sequence (Q00987 whole entry, looked up): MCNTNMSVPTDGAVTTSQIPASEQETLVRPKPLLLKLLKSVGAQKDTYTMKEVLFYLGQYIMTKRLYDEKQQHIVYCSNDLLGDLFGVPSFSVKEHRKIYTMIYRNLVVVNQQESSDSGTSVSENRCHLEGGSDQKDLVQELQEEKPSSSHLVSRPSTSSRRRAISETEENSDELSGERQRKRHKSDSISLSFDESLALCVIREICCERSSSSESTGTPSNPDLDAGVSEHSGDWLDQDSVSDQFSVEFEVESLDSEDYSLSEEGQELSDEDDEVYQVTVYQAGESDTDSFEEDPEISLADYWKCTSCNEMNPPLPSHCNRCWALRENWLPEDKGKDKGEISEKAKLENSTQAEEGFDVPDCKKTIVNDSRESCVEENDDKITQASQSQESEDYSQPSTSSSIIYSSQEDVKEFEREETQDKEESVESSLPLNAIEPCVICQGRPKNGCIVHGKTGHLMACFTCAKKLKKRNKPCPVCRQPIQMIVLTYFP
HIF-2a conf: HIF-2a reporter inhibitor retest, confirmation, luminescence, 786-0 RCC cells; shares compounds with HIF-2a block; HIF-2a luciferase reporter luminescence, overnight; inhibition, % at 18.8 µM; hit rate 56% among 1,800;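 active means mean inhibition across four replicates of at least 40 percent at the single tested concentration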
HIF-1a cs: HIF-1a luciferase reporter signal reduction – MiaPaCa-2 cells, single concentration, counter-screen for HIF-2a inhibitor project, confirmation; MiaPaCa-2 HIF-1a luciferase reporter, desferoxamine, overnight; inhibition, % at 18.8 µM; hit rate 72% among 1,800; shares compounds with HIF-2a block;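 active means mean inhibition of the reporter signal across four replicates at the single tested dose of 50% or more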
The depositor's hits bear a star; ? = inconclusive; nt = not tested or not shown. This is a sample that favours compounds with a hit; in the whole collection about 2.3% have one here.

SMILES	KKLEB tox	CF NFkB block	HIF-2a block	TWEAK Fn14 block	LGR2 antag	iPSC survival up	HIF-2a conf	HIF-1a cs	others
Cc1nn(-c2ccccc2)c(Cl)c1CN(C(=O)CCl)c1ccc(Cl)cc1	-97*	91*	96*	-2	0	-3	99*	106*
Cn1c(=O)c([N+](=O)[O-])c(Cl)c2ccccc21	-50*	72*	97*	-21	-8	0	83*	106*
CCCCCN=C(N)N/N=C/c1c[nH]c2ccc(OC)cc12	-24	25	98*	-15	nt	-3	35	100*
CC1=CC(=C(C#N)c2nc3ccccc3s2)C=C(C)N1c1ccc(F)cc1	-1	-10	-170	-11	-29	2	nt	nt
COc1ccc(-c2noc(CCCC(=O)O)n2)cc1	4	-1	84*	78*	nt	-1	94*	80*
CCNC(=O)N(C)c1c(CC)nc2ccc(C(=O)Nc3cccc(OCC(=O)N(C)C)c3)cn12	0	-2	6	-2	-14	19	nt	nt
C(=C\c1ccco1)/c1ccc2ccccc2n1	12	-51	-244	3	-43	0	nt	nt
Nc1cccc(C#Cc2ccc3c(=O)c4ccccc4oc3c2)c1	-2	-40	-266	12	nt	0	nt	nt
O=C(Nc1cc2ccccc2oc1=O)c1ccccc1	-8	-28	40*	90*	89*	-2	68*	63*
Nc1ncnc2c(C3OC(CO)C(O)C3O)c[nH]c12 (stereo not drawn)	-53*	83*	50*	101*	101*	-4	37	106*
Cc1ccc(C)n1-n1cnc2sc(-c3ccccc3)cc2c1=O	0	-15	-131	-16	0	-2	nt	nt
CCCC[C@H](CN[C@@H](CNC)[C@H](C)CC)NCCC12CCC(CC1)C2	-1	-12	-7	-11	35	-7	nt	nt	Mdm2 MdmX conf=103*
COCC#Cc1cnc2c(c1)C(=O)N([C@@H](C)CO)C[C@@H](C)[C@H](CN(C)C(=O)Nc1cccc(F)c1)O2	nt	nt	nt	nt	11	nt	nt	nt
CCc1ccc(N=c2c([N+](=O)[O-])nn(-c3ccc4c(c3)OCCO4)n2O)cc1	4	-10	-119	26	-3	0	nt	nt
Cc1ccc(C(=O)c2cccc(N)c2)cc1C	-14	-8	84*	52*	-24	0	93*	56*
CO[C@@H]1CN(C)C(=O)c2ccc(NC(=O)c3nc4ccccc4s3)cc2OC[C@H](C)NC[C@@H]1C	nt	nt	nt	nt	8	nt	nt	nt
Nc1ccc(C2(c3ccc(N)cc3)c3ccccc3C(=O)c3ccccc32)cc1	1	21	42*	16	6	0	33	55*
O=C(Nc1ccc(N2CCOCC2)cc1)c1cnsn1	-8	4	75*	95*	nt	-5	88*	84*
Cc1cc(C(=O)CCl)c(C)n1CCc1ccc(F)cc1	-10	18	-5	9	17	-1	nt	nt
CCCN(CC(=O)Nc1ccccc1C)C(=O)CCl	-12	12	39	49	1	0	nt	nt	Mdm2 MdmX conf=95*
C[C@@H]1CN([C@H](C)CO)C(=O)Cc2cc(NC(=O)Cn3cnnn3)ccc2O[C@@H]1CN(C)C	nt	nt	nt	nt	2	nt	nt	nt
COc1ccc2c3c([nH]c2c1)[C@H](CO)N(C(=O)C1CCCC1)CC31CN(C(=O)NC(C)C)C1	nt	nt	nt	nt	7	nt	nt	nt
C[C@H]1CN([C@@H](C)CO)C(=O)c2cccc(NC(=O)C3CC3)c2O[C@H]1CN(C)C(=O)Nc1ccc(C(F)(F)F)cc1	nt	nt	nt	nt	-5	nt	nt	nt
CSc1nc(C2CC2)cc(-c2cccs2)c1C#N	-63*	94*	51*	9	2	10	35	32
CCOC(=O)c1ccc(NC(=O)Cn2ncc(Cl)c(Cl)c2=O)cc1	-95*	89*	89*	99*	10	-4	98*	105*	Mdm2 MdmX conf=103*
SMILES	KKLEB tox	CF NFkB block	HIF-2a block	TWEAK Fn14 block	LGR2 antag	iPSC survival up	HIF-2a conf	HIF-1a cs	others
Cn1nnnc1Sc1ncnc2scc(-c3cccc(Br)c3)c12	-52*	80*	82*	99*	4	-3	97*	102*	Mdm2 MdmX conf=103*
CC1=C(C(=O)OCc2ccc3c(c2)OCO3)C(c2ccc(F)cc2)NC(=O)N1 (stereo not drawn)	-32	86*	23	87*	28	0	nt	nt	Mdm2 MdmX conf=97*
Cc1csc(NC(=O)c2cn3ccccc3n2)n1	3	-28	53*	91*	89*	-1	77*	51*
O=C(O)c1ccccc1NC(=O)C(Cc1ccccc1)N1C(=O)c2ccccc2C1=O (stereo not drawn)	4	-7	42*	-2	-2	-1	3	-10
O=C(O)c1ccc(C=C(c2nc3ccccc3s2)c2nc3ccccc3s2)cc1	-15	30	50*	47	15	0	52*	92*
N#Cc1sc2nccc(Nc3ccccc3)c2c1N	-14	81*	17	80*	nt	0	nt	nt	Mdm2 MdmX conf=91*
COc1ccc([C@H]2CC(=O)C=C(c3ccc(OC)c(F)c3)C2)cc1	6	4	-109	-39	-35	-4	nt	nt
CCOc1ccc(CCN2C(=O)C(=O)N([C@@H](Cc3ccccc3)CN3CCC[C@H]3CN3C(=O)C(=O)NC[C@@H]3Cc3ccccc3)C[C@@H]2Cc2ccccc2)cc1	nt	nt	-21	42	13	0	nt	nt
CN(C)c1ccc(N=Nc2cccc3ccoc23)cc1	-3	-38	-261	-2	-117	0	nt	nt
C[C@H]1CN([C@@H](C)CO)C(=O)c2cc(NS(=O)(=O)c3ccc(Cl)cc3)ccc2O[C@@H]1CN(C)Cc1ccc2c(c1)OCO2	nt	nt	nt	nt	-4	nt	nt	nt
